Sampled rows, rich in hits. Any-hit rate of the full collection: about 4.6%.
NR3A LBD binder: NR3A (human) ligand-binding domain modulation; NR3A LBD differential scanning fluorimetry, Tm shift; 0% = protein alone, 100% = glycine-bound protein; Tm shift relative to glycine control, % at 25 µM; 2.5% of 340,000 active;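 active = melting temperature shift of at least 10% of the positive control shift, at one fixed dose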
ADAM17 inh: inhibits human ADAM17. inhibition, % at 6.95 µM. recombinant ADAM17, EDANS/DABCYL FRET peptide cleavage. P78536. 0.83% of 370,000 active;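 active = inhibition above the mean of compounds lying between control limits plus 3 SD, set per campaign, cut at about 8.5% in these data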
ADAM10 inh: inhibitors of human ADAM10 | O14672 | recombinant ADAM10, EDANS/DABCYL FRET peptide cleavage, 3 h | inhibition, % at 7 µM | 0.62% of 370,000 active;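 active = inhibition above a per-campaign cutoff equal to the mean of compounds falling between control-based bounds plus 3 SD, cut at about 20% in these data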
FAS-TE inh: FAS thioesterase (human) inhibition. 0.67% of 360,000 active. AID 602261. recombinant FAS-TE, OMFH fluorogenic substrate, fluorescence endpoint. inhibition, % at 15 µM. P49327;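 active = compounds whose normalised, plate-corrected inhibition of enzyme fluorescence in the single-dose primary screen is 50% or more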
proKLK7 act: proKLK7 (human) activation, primary screen; 0.9% of 370,000 active; activation, % at 7 µM; purified proKLK7, EDANS-DABCYL substrate fluorescence; 100% is mature enzyme control, 0% vehicle;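 active = activation above the mean of all tested compounds plus 3 SD, computed per campaign excluding outliers beyond control limits, cut at about 13% in these data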
Target sequence (P49862 whole entry, looked up): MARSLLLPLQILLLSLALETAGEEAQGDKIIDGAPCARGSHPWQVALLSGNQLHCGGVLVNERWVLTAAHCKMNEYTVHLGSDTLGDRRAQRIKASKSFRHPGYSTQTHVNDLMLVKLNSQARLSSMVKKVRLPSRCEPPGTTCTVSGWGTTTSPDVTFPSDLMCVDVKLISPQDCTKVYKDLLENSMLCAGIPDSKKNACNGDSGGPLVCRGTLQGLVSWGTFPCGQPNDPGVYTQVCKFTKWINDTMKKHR
Hits are given with their value; – = inactive; · = not tested or not shown.

SMILES	NR3A LBD binder	ADAM17 inh	ADAM10 inh	FAS-TE inh	proKLK7 act
O=C(O)c1ccc(CSc2nc3ccccc3c(=O)n2-c2ccccc2)cc1	–	–	–	–	–
O=C(Nc1nc(-c2ccccn2)cs1)c1ccc(Br)s1	26.1	–	–	–	–
COC(=O)[C@]1(CNS(=O)(=O)C2CC2)CC(=O)N(C)[C@@H]1c1ccccc1	·	–	–	·	–
CCN(CC)S(=O)(=O)c1ccc(N/N=C/c2cc(OC)ccc2O)nc1	24	–	–	–	–
CSc1nc2ncc3c(n2n1)CC1c2ccccc2CCN1C3=O (centres undefined)	–	–	–	–	–
CCc1ccc(Nc2nnc(SCC(=O)Nc3sccc3C(N)=O)s2)cc1	10	–	–	–	–
COC(=O)c1ccc2c(c1)N(C)S(=O)(=O)c1cnc(SCC(=O)C(C)(C)C)nc1-2	11	–	–	–	–
Cc1n[nH]c(C)c1S(=O)(=O)NCCc1ccccc1	·	–	–	·	–
C=C(C)C(O)Cc1c(OC)ccc(C(=O)/C=C/c2ccc(O)cc2)c1O (centres undefined)	25	–	–	–	–
Cc1ccc(S(=O)(=O)N(CC(=O)N2CCC(C)CC2)Cc2ccccc2F)cc1	13	–	–	–	–
COc1cc2c(cc1NC(=O)CN1C(=O)NC3(CCc4ccccc43)C1=O)oc1ccccc12 (centres undefined)	–	–	–	55	–
COc1ccc(-n2c(SCC(=O)Nc3ccc(Oc4ccccc4)cc3)nnc2-c2cccnc2)cc1	·	–	–	·	–
Cc1ccc(-c2n[nH]c(S(C)(=O)=O)c2C#N)cc1	23	–	–	–	–
O=C(Nc1ccc2oc(-c3ccccc3Cl)nc2c1)c1ncn[nH]1	–	–	–	–	–
COc1ccc2nc(C)cc(C(=O)O)c2c1	–	–	–	–	–
COc1cc(/C=N/NC(N)=S)ccc1OC(=O)c1ccc(C)cc1	26	–	–	–	–
COC(=O)CNC(c1ccccc1)c1cc(Br)ccc1NS(=O)(=O)c1ccc(C)cc1 (centres undefined)	16	–	–	–	–
COc1ccc(-c2c(C)c3cc(O)ccc3oc2=O)cc1OC	42	–	–	–	–
CCN(CC)S(=O)(=O)c1cccc(C(=O)Nc2cc3oc4ccccc4c3cc2OC)c1	22	–	–	–	–
O=C(CSc1ncnc2nc[nH]c12)N1CCOCC1	11	–	–	–	–
NC(=S)N/N=C/c1ccc(C23CC4CC(CC(C4)C2)C3)cc1	10	·	·	·	·
COC(=O)C1CN(Cc2cn(Cc3ccc(C)cc3)nn2)CCS(=O)(=O)N1Cc1ccc(OC)cc1 (centres undefined)	·	–	–	·	–
COCCCNC(=O)c1oc(=O)c2ccccc2c1-c1ccc(C)cc1	·	–	–	·	–
COc1ccc(/C(O)=C2\C(=O)C(=O)N(c3cc(C)on3)C2c2cccc(OC)c2OC)cc1C (centres undefined)	–	–	–	–	–
N#C/C(=C\c1ccccc1[N+](=O)[O-])c1nc(C2CC2)cs1	15.8	–	–	–	–
SMILES	NR3A LBD binder	ADAM17 inh	ADAM10 inh	FAS-TE inh	proKLK7 act
COc1ccc(C(N)=O)c(OCC(=O)Nc2cc(C)on2)c1	15	–	–	–	–
COc1ccccc1C(=O)N/N=C/c1c[nH]c2ccccc12	14	–	–	–	–
Cn1c(C(=O)N2CCN(C(=O)c3ccco3)CC2)cc2c(=O)n3ccccc3nc21	–	–	–	–	46
CC(/C=N/NC(=O)COc1ccccc1C)=N\NC(=O)COc1ccccc1C	12.5	–	–	–	–
COCCN=C1Sc2ccccc2[C@@H]2C[C@H]3[C@H](CON3C)CN12	·	–	–	·	–
O=S(=O)(Nc1ccccc1-c1ccccc1)c1ccccc1	14.0	–	–	–	–
CN(CCc1ccccn1)C(=O)c1cc2ccccn2n1	·	–	–	·	–
COc1ccccc1NC(=O)c1ccc(NS(=O)(=O)c2cccc3cccnc23)cc1	18	–	–	–	–
Cc1c(Cl)ccc2c(C(O)CBr)cc(-c3ccccc3)nc12 (centres undefined)	32	–	–	–	–
O=C(NC1CC[C@@]23CCCN2C(=O)CCC[C@H]3C1)c1ccccc1 (some centres undefined)	·	–	–	·	·
COc1ccc(/C=C/C(=O)Nc2ccccc2C(=O)O)cc1	20	–	–	–	–
Cc1ccc(-c2c(NC(=O)c3cccc(C)c3)nc3ncccn23)cc1	·	–	–	·	–
CCN(CC)CCNC(=O)C(Oc1ccccc1)Oc1ccccc1	31	–	–	–	–
O=C(O)c1cccc(-c2ccc(/C=N/Nc3ccc([N+](=O)[O-])cc3)o2)c1	12	–	–	–	–
CCN(CC)c1ccc2ccc(=O)oc2c1	–	–	–	–	–
Cc1oc2c(O)c(O)ccc2c(=O)c1-c1ccccc1	–	–	–	–	–
COc1ccc(NC(=O)c2cc(-c3cc(F)ccc3OC(C)C)n[nH]2)cc1OC	·	–	–	–	–
CNC(=O)/C(C#N)=C/c1c(N(Cc2ccccc2)Cc2ccccc2)nc2c(C)cccn2c1=O	–	–	–	–	–
Cc1ccccc1NC(=O)CN1C(=O)NC2(CCc3ccccc32)C1=O (centres undefined)	–	–	–	–	–
COC(=O)[C@H]1C[C@@]2(c3ccccc3)c3ccccc3N(S(=O)(=O)c3ccccc3)[C@H]2N1	·	–	–	·	–
CCCc1nc2sc3ccccc3c(=O)c2c(=O)n1Cc1ccc(OC)cc1	14.6	–	–	–	–
CCOC(=O)c1sc(NC(=O)Nc2ccc(Cl)cc2)nc1C	28	–	–	–	–
C#CCNC(=O)C[C@H]1C[C@@]2(C(=O)OC)C(=C[C@H](C(C)(C)C)O[C@@H]2C)N(Cc2ccc(Cl)cc2Cl)C1=O	·	–	–	·	–
Cn1c(N)c(C(=O)COC(=O)/C=C/c2ccc(F)cc2)c(=O)n(C)c1=O	–	–	–	–	–
CCc1cc2cccc(C)c2nc1SCC(=O)NNC(=O)c1ccco1	–	–	–	–	–
SMILES	NR3A LBD binder	ADAM17 inh	ADAM10 inh	FAS-TE inh	proKLK7 act
COC1CCCCC1NS(=O)(=O)c1ccccc1 (centres undefined)	18	–	–	–	–
O=C(CCc1ccccc1)N[C@H]1[C@H](OCc2ccccc2)CCC[C@@]12C(=O)N(Cc1ccccc1)c1ccc(-c3ccsc3)cc12	·	–	–	·	–
CCOc1ccc(Br)cc1C(=O)N/N=C/c1ccccn1	–	–	–	–	–
CS(=O)(=O)c1ccc2nc(NC(=O)c3ccc(NS(=O)(=O)c4ccc(F)c(F)c4)cc3)sc2c1	23.6	–	–	–	–
CC1CCCN(C(=O)Cc2cn(Cc3cccc(Cl)c3)c3ccccc23)C1 (centres undefined)	–	–	–	–	–
COC(=O)[C@]12C[C@H](CC(=O)NCc3cccc(C(F)(F)F)c3)C(=O)N(Cc3cccc4ccccc34)C1=C[C@H](COCc1ccccc1)O[C@@H]2C	·	–	–	·	–
COC(=O)c1cc2c(c3c4cc(OC)ccc4n(S(=O)(=O)c4ccc(OC)cc4)c13)C(=O)N(Cc1ccc(C(F)(F)F)cc1)C2	·	–	–	·	–

Source: PubChem BioAssay (several laboratories)
